Laboratory results: the supplement of paper PMC11732987, “Enantioselective OTUD7B fragment discovery through chemoproteomics screening and high-throughput optimisation” (Communications Chemistry, 2025)

Legend:
Experiment in all cases: log2 ratio of Biotin-Ahx-Ub-VS probe labelling (fragment/DMSO); higher = less target engagement (more negative = stronger competition), active = hit call of the paper (q ≤ 0.05, log2 ratio ≤ -1)
Details in all cases: compound concentration: 200 uM; treatment time: 3 h
USP42 = target: T1, USP42 (UniProt Q9H9J4)
T1 sequence (whole entry): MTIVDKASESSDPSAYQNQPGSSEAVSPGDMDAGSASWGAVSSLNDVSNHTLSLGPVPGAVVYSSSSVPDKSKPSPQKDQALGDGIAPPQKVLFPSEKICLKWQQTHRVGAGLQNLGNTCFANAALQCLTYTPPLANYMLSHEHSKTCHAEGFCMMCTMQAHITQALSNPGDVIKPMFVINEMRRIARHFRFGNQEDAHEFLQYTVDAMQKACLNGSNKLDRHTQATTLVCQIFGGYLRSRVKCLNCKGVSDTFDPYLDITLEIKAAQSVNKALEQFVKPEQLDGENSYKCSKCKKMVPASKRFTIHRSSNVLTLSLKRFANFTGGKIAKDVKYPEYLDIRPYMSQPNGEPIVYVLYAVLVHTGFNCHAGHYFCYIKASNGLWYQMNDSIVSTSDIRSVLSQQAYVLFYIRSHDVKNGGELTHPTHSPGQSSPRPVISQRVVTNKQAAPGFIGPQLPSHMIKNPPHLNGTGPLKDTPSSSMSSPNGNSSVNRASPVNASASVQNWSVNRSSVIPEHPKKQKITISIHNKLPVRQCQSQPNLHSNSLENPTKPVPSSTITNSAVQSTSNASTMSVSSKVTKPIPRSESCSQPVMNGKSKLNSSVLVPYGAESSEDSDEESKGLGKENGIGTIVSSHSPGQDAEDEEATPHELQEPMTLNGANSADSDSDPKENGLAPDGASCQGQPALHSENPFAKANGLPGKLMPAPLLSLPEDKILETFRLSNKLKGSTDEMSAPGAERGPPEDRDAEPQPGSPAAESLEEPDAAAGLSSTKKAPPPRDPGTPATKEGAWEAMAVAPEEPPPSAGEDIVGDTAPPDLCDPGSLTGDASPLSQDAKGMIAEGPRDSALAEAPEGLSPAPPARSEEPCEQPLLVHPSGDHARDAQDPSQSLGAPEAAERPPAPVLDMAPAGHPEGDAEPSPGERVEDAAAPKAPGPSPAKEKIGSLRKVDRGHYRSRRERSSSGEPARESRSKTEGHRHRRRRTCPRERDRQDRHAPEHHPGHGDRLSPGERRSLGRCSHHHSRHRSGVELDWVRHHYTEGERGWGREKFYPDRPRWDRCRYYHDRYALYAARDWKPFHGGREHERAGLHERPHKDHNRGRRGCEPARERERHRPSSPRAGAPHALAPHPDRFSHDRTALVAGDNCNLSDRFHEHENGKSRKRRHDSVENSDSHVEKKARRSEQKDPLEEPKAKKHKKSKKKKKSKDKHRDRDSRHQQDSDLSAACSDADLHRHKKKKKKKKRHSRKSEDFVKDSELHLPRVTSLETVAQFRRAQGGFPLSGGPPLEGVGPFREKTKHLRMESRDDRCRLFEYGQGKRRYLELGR
In short: (§1)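 Using Biotin-Ahx-Ub-VS at 0.5 µM final for 1 h, DUBs were labelled in HEK293T lysate (495 µg per sample) that had first been treated in triplicate with fragment at 200 µM or vehicle for 3 h. NeutrAvidin enrichment, LysC and trypsin digestion and diaPASEF LC-MS/MS followed. Spectronaut label-free quantities were global-median-normalised. Values are average log2 fragment/vehicle ratios by unpaired t-test, using proteins with ≥2 unique peptides.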

USP46 = USP46 (UniProt P62068)
Chain of USP46 (P62068 whole entry): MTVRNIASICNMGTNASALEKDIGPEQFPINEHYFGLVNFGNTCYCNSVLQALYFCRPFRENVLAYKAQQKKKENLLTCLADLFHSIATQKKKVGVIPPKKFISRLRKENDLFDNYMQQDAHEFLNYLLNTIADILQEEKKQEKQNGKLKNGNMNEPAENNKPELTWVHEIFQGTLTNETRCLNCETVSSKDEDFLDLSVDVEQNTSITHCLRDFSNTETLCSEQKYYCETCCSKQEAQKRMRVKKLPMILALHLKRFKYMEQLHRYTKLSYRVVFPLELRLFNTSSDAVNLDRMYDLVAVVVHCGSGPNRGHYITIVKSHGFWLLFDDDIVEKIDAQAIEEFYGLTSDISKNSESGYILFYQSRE
In short: as §1

USP47 = target: T2, USP47 (UniProt Q96K76)
T2 sequence (whole entry): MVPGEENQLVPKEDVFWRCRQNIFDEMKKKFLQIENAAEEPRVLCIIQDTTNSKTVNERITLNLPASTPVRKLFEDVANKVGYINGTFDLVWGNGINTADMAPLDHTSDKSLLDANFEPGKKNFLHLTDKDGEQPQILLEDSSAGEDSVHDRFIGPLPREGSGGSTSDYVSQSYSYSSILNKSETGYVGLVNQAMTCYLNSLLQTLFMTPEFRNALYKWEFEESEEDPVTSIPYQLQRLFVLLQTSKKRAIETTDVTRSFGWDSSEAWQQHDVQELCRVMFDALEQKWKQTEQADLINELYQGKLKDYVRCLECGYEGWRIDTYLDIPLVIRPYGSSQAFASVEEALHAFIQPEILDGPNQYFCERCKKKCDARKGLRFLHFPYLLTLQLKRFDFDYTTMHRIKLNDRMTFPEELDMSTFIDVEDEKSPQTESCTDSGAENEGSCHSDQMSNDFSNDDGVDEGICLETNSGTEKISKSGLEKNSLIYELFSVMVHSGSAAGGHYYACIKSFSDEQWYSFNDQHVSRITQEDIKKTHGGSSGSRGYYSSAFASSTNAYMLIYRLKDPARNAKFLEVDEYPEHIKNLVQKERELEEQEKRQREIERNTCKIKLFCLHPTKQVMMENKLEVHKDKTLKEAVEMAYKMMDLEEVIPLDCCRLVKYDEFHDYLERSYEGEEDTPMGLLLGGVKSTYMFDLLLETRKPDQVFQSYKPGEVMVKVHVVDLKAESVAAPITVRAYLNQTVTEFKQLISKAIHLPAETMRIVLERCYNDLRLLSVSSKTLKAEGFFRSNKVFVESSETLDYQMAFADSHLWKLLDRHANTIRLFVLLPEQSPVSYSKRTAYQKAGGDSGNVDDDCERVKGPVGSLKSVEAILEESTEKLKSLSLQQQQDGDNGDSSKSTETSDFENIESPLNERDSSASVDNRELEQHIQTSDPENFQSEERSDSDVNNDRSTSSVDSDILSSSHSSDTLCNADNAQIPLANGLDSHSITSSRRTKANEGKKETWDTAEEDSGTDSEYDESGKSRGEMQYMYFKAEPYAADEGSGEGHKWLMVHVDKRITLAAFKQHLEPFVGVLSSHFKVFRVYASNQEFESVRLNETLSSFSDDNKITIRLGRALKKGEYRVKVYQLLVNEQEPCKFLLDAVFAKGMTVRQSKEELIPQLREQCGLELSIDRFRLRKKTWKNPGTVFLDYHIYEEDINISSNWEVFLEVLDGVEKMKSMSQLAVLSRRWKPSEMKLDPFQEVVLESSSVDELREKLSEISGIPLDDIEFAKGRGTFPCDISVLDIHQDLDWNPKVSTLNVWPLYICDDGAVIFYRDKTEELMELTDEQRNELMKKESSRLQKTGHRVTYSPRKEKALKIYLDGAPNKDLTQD
In short: as §1

USP48 = target: T3, USP48 (UniProt Q86UV5)
T3 sequence (whole entry): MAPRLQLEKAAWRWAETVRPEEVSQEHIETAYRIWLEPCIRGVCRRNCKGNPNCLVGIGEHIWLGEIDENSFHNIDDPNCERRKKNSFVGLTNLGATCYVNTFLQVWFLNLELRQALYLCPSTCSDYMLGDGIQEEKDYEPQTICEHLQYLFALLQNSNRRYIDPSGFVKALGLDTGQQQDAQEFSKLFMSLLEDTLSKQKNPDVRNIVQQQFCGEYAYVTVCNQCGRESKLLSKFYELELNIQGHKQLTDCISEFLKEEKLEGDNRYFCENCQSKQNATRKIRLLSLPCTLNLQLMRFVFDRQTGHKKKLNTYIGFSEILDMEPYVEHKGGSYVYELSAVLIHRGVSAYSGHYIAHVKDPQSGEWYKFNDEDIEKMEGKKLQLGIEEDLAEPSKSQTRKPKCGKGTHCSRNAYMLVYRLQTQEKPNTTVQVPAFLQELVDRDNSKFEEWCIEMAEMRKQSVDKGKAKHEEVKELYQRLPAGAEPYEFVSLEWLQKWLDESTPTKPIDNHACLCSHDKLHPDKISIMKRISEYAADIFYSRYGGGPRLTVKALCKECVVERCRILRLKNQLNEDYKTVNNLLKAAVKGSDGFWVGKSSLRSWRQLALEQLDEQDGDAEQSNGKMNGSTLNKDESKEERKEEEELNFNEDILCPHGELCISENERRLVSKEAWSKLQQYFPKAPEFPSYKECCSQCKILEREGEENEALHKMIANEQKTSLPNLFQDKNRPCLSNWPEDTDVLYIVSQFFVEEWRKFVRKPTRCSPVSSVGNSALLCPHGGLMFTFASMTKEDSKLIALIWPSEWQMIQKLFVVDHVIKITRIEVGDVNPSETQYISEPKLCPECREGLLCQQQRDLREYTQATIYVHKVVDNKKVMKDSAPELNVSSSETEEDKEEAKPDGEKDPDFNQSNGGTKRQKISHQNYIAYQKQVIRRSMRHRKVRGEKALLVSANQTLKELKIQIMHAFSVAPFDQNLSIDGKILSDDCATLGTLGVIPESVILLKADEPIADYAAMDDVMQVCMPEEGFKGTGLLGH
In short: as §1

USP5 = target: T4, USP5 (UniProt P45974)
T4 sequence (whole entry): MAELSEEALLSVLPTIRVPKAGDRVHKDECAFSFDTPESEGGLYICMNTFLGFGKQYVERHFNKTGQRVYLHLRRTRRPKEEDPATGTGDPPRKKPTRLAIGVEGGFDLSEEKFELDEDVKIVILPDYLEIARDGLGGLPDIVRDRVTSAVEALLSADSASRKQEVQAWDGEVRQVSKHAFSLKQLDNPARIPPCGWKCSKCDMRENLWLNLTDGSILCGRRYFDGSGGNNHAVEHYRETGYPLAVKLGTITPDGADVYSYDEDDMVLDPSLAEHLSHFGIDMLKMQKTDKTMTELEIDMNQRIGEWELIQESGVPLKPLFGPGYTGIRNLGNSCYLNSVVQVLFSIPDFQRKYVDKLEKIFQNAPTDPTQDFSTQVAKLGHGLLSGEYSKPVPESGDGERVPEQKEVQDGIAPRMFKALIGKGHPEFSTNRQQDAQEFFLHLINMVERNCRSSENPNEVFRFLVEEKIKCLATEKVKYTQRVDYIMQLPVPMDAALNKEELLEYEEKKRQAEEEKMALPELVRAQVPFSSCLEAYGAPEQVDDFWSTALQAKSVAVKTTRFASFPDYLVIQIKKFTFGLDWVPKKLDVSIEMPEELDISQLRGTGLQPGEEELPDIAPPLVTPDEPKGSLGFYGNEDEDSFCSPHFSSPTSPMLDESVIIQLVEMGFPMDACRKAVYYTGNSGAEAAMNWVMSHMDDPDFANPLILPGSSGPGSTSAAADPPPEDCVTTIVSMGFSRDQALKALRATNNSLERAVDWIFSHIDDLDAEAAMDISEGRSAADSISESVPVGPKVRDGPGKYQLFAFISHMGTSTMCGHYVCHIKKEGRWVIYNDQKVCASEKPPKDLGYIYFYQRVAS
In short: as §1

USP54 = USP54 (UniProt Q70EL1)
Chain of USP54 (Q70EL1 whole entry): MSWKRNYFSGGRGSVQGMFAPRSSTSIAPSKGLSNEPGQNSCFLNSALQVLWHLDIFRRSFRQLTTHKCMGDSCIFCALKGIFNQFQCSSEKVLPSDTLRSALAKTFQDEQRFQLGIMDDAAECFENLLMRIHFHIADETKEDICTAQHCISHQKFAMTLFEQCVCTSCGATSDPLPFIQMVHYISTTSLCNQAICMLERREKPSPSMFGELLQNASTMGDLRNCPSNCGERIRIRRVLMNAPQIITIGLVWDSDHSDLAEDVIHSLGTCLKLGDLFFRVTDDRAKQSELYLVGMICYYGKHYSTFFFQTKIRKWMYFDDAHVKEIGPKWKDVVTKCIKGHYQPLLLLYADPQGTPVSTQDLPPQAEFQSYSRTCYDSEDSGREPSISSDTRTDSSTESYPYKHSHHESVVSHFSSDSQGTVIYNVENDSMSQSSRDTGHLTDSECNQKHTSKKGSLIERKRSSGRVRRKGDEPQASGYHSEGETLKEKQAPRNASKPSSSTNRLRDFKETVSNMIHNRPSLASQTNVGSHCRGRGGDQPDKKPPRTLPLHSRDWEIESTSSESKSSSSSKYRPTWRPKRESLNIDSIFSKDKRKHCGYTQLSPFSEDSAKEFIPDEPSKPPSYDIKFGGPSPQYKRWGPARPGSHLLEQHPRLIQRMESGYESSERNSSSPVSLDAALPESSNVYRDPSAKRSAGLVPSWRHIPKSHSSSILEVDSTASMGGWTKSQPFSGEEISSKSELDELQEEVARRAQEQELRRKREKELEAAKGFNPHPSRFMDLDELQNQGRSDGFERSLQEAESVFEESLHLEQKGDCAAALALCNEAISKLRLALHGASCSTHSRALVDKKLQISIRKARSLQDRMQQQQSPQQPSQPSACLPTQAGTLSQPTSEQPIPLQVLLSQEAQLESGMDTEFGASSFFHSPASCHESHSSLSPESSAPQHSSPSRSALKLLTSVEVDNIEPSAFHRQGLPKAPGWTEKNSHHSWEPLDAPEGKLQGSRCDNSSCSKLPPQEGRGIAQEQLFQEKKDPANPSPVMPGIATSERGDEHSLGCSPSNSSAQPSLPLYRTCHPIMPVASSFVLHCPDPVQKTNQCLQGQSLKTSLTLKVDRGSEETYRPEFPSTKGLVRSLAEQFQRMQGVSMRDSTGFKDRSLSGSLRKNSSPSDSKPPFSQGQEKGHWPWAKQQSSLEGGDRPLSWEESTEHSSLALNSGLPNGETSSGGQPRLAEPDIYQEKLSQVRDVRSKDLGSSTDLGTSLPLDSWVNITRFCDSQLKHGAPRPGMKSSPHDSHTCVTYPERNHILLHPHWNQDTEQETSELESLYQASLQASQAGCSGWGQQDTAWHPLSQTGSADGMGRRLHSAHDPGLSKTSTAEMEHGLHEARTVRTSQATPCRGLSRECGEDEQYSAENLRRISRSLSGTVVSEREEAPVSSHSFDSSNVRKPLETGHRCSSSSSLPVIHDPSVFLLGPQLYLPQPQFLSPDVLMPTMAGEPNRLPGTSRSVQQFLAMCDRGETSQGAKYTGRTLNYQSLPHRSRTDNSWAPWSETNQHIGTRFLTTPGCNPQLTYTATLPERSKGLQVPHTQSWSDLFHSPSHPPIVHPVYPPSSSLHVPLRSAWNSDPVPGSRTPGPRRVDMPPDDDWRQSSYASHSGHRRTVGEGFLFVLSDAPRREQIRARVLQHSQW
In short: as §1

USP7 = USP7 (UniProt Q93009)
Chain of USP7 (Q93009 whole entry, looked up): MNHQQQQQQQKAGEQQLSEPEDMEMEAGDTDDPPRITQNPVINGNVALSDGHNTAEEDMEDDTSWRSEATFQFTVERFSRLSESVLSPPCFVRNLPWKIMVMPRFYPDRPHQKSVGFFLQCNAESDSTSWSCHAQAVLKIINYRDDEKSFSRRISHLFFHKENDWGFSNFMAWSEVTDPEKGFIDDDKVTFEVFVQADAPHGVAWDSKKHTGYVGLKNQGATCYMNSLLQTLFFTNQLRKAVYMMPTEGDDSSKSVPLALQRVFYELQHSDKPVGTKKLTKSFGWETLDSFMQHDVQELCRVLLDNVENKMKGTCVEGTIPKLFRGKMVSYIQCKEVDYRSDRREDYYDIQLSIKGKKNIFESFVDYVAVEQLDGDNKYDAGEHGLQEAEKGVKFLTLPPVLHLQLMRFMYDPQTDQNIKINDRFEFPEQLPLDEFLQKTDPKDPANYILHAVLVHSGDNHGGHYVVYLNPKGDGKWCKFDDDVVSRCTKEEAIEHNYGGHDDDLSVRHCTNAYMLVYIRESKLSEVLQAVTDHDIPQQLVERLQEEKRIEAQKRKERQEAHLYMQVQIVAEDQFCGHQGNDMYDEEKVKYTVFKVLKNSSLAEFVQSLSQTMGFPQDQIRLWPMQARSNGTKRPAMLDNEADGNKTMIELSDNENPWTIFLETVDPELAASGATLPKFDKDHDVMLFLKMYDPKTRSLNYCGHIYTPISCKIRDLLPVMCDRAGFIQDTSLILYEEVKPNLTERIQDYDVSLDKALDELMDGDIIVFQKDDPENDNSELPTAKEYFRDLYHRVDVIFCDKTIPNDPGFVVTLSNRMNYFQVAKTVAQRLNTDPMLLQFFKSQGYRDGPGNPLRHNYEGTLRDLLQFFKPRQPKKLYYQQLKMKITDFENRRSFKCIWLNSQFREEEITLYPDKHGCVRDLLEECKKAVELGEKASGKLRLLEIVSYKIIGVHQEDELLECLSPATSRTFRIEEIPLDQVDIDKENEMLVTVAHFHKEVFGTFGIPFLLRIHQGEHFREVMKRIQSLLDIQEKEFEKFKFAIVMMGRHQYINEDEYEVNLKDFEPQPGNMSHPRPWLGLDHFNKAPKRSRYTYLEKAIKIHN
In short: as §1

USP8 = target: T5, USP8 (UniProt P40818)
T5 sequence (whole entry): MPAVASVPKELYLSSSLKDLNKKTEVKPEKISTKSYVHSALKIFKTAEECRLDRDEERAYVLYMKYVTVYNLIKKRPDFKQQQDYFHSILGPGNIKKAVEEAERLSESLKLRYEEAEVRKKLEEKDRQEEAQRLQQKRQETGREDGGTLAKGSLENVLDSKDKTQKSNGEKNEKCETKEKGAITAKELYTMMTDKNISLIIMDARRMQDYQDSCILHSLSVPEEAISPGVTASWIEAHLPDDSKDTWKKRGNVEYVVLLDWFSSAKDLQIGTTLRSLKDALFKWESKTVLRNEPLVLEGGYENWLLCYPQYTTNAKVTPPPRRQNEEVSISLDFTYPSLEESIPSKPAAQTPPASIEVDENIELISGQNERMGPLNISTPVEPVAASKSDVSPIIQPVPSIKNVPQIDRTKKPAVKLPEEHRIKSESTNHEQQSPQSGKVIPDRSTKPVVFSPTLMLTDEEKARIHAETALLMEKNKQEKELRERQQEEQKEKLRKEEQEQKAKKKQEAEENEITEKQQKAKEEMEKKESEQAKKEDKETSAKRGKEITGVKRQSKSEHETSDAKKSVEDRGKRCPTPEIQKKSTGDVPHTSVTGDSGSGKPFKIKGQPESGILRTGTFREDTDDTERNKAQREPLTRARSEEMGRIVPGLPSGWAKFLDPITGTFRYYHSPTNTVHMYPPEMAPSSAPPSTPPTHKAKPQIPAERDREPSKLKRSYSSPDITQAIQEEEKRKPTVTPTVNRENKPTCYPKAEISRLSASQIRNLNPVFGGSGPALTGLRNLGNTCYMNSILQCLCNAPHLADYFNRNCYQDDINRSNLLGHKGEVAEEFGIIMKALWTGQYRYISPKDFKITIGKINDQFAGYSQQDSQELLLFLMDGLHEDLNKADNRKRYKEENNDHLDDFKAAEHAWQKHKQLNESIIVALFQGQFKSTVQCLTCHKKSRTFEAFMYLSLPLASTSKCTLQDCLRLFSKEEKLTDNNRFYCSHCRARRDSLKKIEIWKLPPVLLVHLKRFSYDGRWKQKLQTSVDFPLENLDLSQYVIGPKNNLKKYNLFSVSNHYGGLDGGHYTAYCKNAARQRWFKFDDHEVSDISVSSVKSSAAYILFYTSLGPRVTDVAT
In short: as §1

Measured: log2 ratio of Biotin-Ahx-Ub-VS probe labelling

Cl.Cn1nc2c(c1CNC(=O)CCl)CCCC2
inactive: USP42 -0.241 | USP46 0.117 | USP47 0.0138 | USP48 -0.0889 | USP5 0.0696 | USP54 0.268 | USP7 -0.055 | USP8 -0.598
